Several values for one entry are separate records, joined by “and”; a condition that tells them apart may be missing. Equal values may be shown once. This is part of a sample that, as a whole, favours compounds with a hit. Of some 79,000 tested, about 15% had one in any assay. Some structures have more than one record in an assay (separate samples or runs), and their calls can disagree. Activity calls are given as the source filed them. No stated cut-off is given here; in the data, active means growth inhibition above about 70%; inactive means the rest.
Legend:
[1] = NCI Yeast Anticancer Drug Screen. Data for the rad50 strain (AID 155);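 further: 0% = growth of vehicle-only cultures of the same strain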; conditions: S. cerevisiae rad50 strain growth inhibition, stronger effect = higher value
In short: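 Yeast carrying a defined DNA repair defect were exposed to test compounds, and growth was compared with vehicle-treated controls to give percent inhibition.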

[2] = NCI Yeast Anticancer Drug Screen. Data for the mec2-1 strain (AID 157); conditions: S. cerevisiae mec2-1 strain, stronger effect = higher value
In short: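 Mutant yeast (mec2-1) grown with compound; growth inhibition relative to vehicle control reported.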

[3] = NCI Yeast Anticancer Drug Screen. Data for the sgs1 mgt1 strain (AID 161);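 further: 0% = growth of cultures given vehicle only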; conditions: S. cerevisiae sgs1 mgt1 strain, stronger effect = higher value
In short: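 Percent growth inhibition was derived by comparing compound-exposed mutant yeast with vehicle-exposed cultures. The strain carries alterations in DNA damage repair.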

[4] = NCI Yeast Anticancer Drug Screen. Data for the cln2 rad14 strain (AID 165);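 further: 0% = growth equal to vehicle treated cultures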; conditions: S. cerevisiae cln2 rad14 strain, stronger effect = higher value
In short: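 Readout is yeast growth inhibition versus vehicle-treated controls, using a strain with cln2 and rad14 alterations exposed to compound.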

[5] = NCI Yeast Anticancer Drug Screen. Data for the bub3 strain (AID 167); conditions: S. cerevisiae bub3 mutant strain, stronger effect = higher value
In short: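 Compounds were applied to a genetically altered yeast strain carrying a cell-cycle control defect. Growth inhibition was scored against vehicle-treated controls.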

[6] = NCI Yeast Anticancer Drug Screen. Data for the mlh1 rad18 strain (AID 175); conditions: S. cerevisiae mlh1 rad18 strain growth inhibition, stronger effect = higher value
In short: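 Genetically defined yeast (DNA repair-deficient) exposed to compounds; growth inhibition determined relative to vehicle.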

[7] = at 5.0 µM (retest, dose inferred, filed as 0.5)
[8] = at 50.0 µM (retest, dose inferred, filed as 5.0)

Measured: growth inhibition

CC(=O)[O][Hg][c]1cc2c(cc1O)Cc1cc([N+](=O)[O-])ccc1-2
active: [1]; [7] 95% | [1]; [8] 98% | [1]; at 50.0 µM 93.5% | [2]; [7] 99% | [2]; [8] 99% | [2]; at 50.0 µM 98% | [3]; [7] 99% | [3]; [8] 99% | [3]; at 50.0 µM 86.2% | [4]; [7] 76% | [4]; [8] 98% | [4]; at 50.0 µM 94.1% | [5]; [7] 99% | [5]; [8] 98% | [5]; at 50.0 µM 97.6% | [6]; [7] 99% | [6]; [8] 99% | [6]; at 50.0 µM 96.5%

O=C(O)CN(CCN(CC(=O)O)CC(=O)O)CC(=O)O
active: [2]; [8] 70% | [3]; [8] 74% | [6]; [8] 70%
inactive: [1]; [7] 8% | [1]; [8] 69% | [1]; at 50.0 µM 27.9% and 13.8% and 43.4% | [2]; [7] 14% | [2]; at 50.0 µM 42.2% and 20% and 30.6% | [3]; [7] 11% | [3]; at 50.0 µM 65.8% and 26.2% and 57.2% | [4]; [7] -3% | [4]; [8] 49% | [4]; at 50.0 µM -14.9% and -22.5% and 17.4% | [5]; [7] 10% | [5]; [8] 66% | [5]; at 50.0 µM 60.7% and 38% and 53.3% | [6]; [7] 6% | [6]; at 50.0 µM 44.4% and 24.2% and 46.9%

CC[C@@]1(O)C[C@H](OC2CC(N(C)C)C(OC3CC(O)C(OC4CCC(=O)C(C)O4)C(C)O3)C(C)O2)c2c(cc3c(c2O)C(=O)c2c(O)ccc(O)c2C3=O)[C@H]1C(=O)OC (some centres undefined)
92% (active) and 67% (inactive): [5]; [7]
active: [1]; [7] 95% and 89% | [1]; [8] 98% | [1]; at 50.0 µM 88.1% and 91.8% | [2]; [7] 95% and 78% | [2]; [8] 99% | [2]; at 50.0 µM 91.2% and 93.5% | [3]; [7] 95% and 87% | [3]; [8] 99% and 98% | [3]; at 50.0 µM 89.8% and 92.3% | [4]; [7] 91% and 71% | [4]; [8] 97% | [4]; at 50.0 µM 88.7% and 91.2% | [5]; [8] 98% | [5]; at 50.0 µM 89.3% and 92.3% | [6]; [7] 96% and 80% | [6]; [8] 98% | [6]; at 50.0 µM 88.2% and 91.7%

O=P(CP(=O)(c1ccccc1)c1ccccc1)(c1ccccc1)c1ccccc1.[CH3][Sn]([CH3])([Cl])[Cl]
inactive: [1]; [7] 6% | [1]; [8] 27% | [1]; at 50.0 µM 21.4% | [2]; [7] 21% | [2]; [8] 9% | [3]; [7] 5% | [3]; [8] 8% | [3]; at 50.0 µM 22.9% | [4]; [7] 3% | [4]; [8] -12% | [4]; at 50.0 µM 8.35% | [5]; [7] 0% | [5]; [8] 8% | [5]; at 50.0 µM 4.25% | [6]; [7] 2% | [6]; [8] 15% | [6]; at 50.0 µM 19.4%
active: [2]; at 50.0 µM 89.3%

COC1(OC)C(Cl)=C(Cl)C(Cl)=C1Cl
inactive: [1]; [7] 9% | [1]; at 50.0 µM 46.4% | [2]; [7] -2% | [2]; at 50.0 µM 46.5% | [3]; [7] -1% | [4]; [7] 0% | [4]; [8] 42% | [4]; at 50.0 µM -9.85% | [5]; [7] 2% | [5]; at 50.0 µM 58.8% | [6]; [7] 4%
active: [1]; [8] 95% | [2]; [8] 84% | [3]; [8] 91% | [3]; at 50.0 µM 75.2% | [5]; [8] 89% | [6]; [8] 76% | [6]; at 50.0 µM 78.8%

C[C@]12CC/C(=N\NC(=O)c3ccncc3)C[C@@H]1CC[C@@H]1[C@@H]2CC[C@]2(C)[C@@H](O)CC[C@@H]12
active: [3]; at 50.0 µM 77.3%
inactive: [1]; [7] 0% | [1]; [8] 52% | [1]; at 50.0 µM 68.9% | [2]; [7] 5% | [2]; [8] 54% | [2]; at 50.0 µM 29.1% | [3]; [7] 13% | [3]; [8] 65% | [4]; [7] 6% | [4]; [8] 8% | [4]; at 50.0 µM 66.8% | [5]; [7] 2% | [5]; [8] 37% | [5]; at 50.0 µM 35% | [6]; [7] 10% | [6]; [8] 46% | [6]; at 50.0 µM 59.1%

O=[N+]([O-])c1ccc2c[n+]3ccccc3cc2c1
active: [1]; [8] 84% | [1]; at 50.0 µM 80.3% | [6]; [8] 86%
inactive: [1]; [7] 21% | [2]; [7] 4% | [2]; [8] 50% | [2]; at 50.0 µM 5.3% | [3]; [7] 2% | [3]; [8] 56% | [3]; at 50.0 µM 36.2% | [4]; [7] 1% | [4]; [8] 43% | [4]; at 50.0 µM -17.4% | [5]; [7] -5% | [5]; [8] 56% | [5]; at 50.0 µM 3.8% | [6]; [7] 12% | [6]; at 50.0 µM 62%

COC(=O)C1=C(O)C(C(=O)OC)[C@]2(O)[C@@H](C(=O)OC)[C@H]1C[C@@H](c1ccccc1)[C@@H]2C(=O)OC (some centres undefined)
active: [1]; [8] 98% | [1]; at 50.0 µM 97.7% | [2]; [8] 97% | [2]; at 50.0 µM 98.3% | [3]; [8] 97% | [3]; at 50.0 µM 98.3% | [4]; [8] 92% | [4]; at 50.0 µM 84.3% | [5]; [8] 97% | [5]; at 50.0 µM 98.2% | [6]; [8] 98% | [6]; at 50.0 µM 98.6%
inactive: [1]; [7] 4% | [2]; [7] 3% | [3]; [7] 10% | [4]; [7] 11% | [5]; [7] 3% | [6]; [7] 10%

Source: PubChem BioAssay (NCI)
